Source: PubChem BioAssay
An excerpt weighted towards active compounds, which were near 17% of everything screened.
TGFb inhibitor = inhibitors of TGF-b signaling; Potency, µM (top dose mostly 46.1 µM), without a hit: top-dose activity, negative = inhibition, hits mostly inhibitors; HepG2 CAGA-GFP TGF-b/SMAD3 reporter, GFP fluorescence, 18 h; TGF-beta stimulated, 500 pg/mL final; AID 588855; hit rate 1.2% among 410,000; note: % is set by controls: 0 for no effect and ±100 for the full control effect; nearly all actives have a fitted effect of over 65% in size
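Read-out: total well GFP (ex488/em500-530) summed from mean per-cell fluorescence. Cells: HEPG2 CAGA-GFP, 1% FBS DMEM, 18 h at 37 degrees C with 500 pg/mL final TGF-beta. Unstimulated wells served as the full-inhibition control; stimulated DMSO wells = 0%.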
HT1080NT lethal = kills 2HG-producing HT-1080-NT fibrosarcoma cells; HT-1080-NT fibrosarcoma viability, CellTiter-Glo ATP luminescence, 48 h; Potency, µM (highest dose often 46.1 µM), for the others: top-dose activity, negative = less viability, hits mostly cytotoxic; hit rate 1.6% among 360,000; AID 686970;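 note: NT is the 2HG producing partner of a matched IDH1 knockdown line; 0% = DMSO-treated cells and -100% = media-only wells without cells; nearly all actives have a fitted effect of over 55% in size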
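Fibrosarcoma NT cells, 750 per well in 5% FBS RPMI, were exposed to compound for 48 hours. Viability: CellTiter-Glo luminescence.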
DT40 TDP1 no CPT = qHTS for Inhibitors of human tyrosyl-DNA phosphodiesterase 1 (TDP1): qHTS in cells in absence of CPT. Potency, µM (series often up to 46.2 µM), inactives show at the highest dose activity change, negative = growth inhibition, most hits filed as inhibitors. DT40 Tdp1-/- hTDP1 cells, no CPT, ATP luminescence, 48 h. hit rate 15% among 420,000; note: % is set by controls: 0 for no effect and ±100 for the full control effect; nearly all actives have a fitted effect of over 55% in size
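Readout: luminescence from CellTiter-Glo after 30 min in the dark at RT. Cells: DT40 Tdp1-/- with stable hTDP1, 400/well. Exposure: compounds alone, ≥48 hr, 37 °C.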
HepG2 viability = kills HepG2 cells in TGF-b inhibitor counter-screen | AID 588856 | hit rate 0.76% among 410,000 | Potency, µM (top dose mostly 46.1 µM), inactives show at the highest dose activity change, negative = cytotoxicity, usual class: cytotoxic | HepG2 CAGA-GFP viability, ATP luminescence, 18 h
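CellTiter-Glo luminescence gave cytotoxicity after 18 hours at 37 degrees C. The cells were HepG2 CAGA-GFP in 1% FBS DMEM, stimulated with 500 pg/mL TGF-beta after compound addition. %Activity was normalised to no-cell wells (complete cell-killing) and DMSO (no toxicity), and curves were fitted and classified.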
HT1080 IDH1KD tx = HT-1080 IDH1 knockdown cell toxicity (counter line) | HT-1080 IDH1 knockdown viability, ATP luminescence, 48 h | Potency, µM (doses to about 46.1 µM), for the others: at the highest dose activity, negative = toxicity, hits mostly cytotoxic | hit rate 2% among 360,000 | AID 686971;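 note: 0% = DMSO wells and -100% = cell-free medium wells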
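After a 2 h attachment period, IDH1KD HT-1080 cells took pin-transferred compound for 48 h at 37 °C; ATP-based luminescence after 10 min room-temperature reagent incubation reported viability.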
DT40 TDP1 CPT = DT40-hTDP1 cell growth loss with CPT; AID 686979; chicken DT40 Tdp1-/-;hTDP1 cells + 20 nM CPT, ATP luminescence, 48 h; hit rate 12% among 420,000; Potency, µM (doses to about 46.2 µM), inactives show top-dose activity change, negative = growth inhibition, usual class: inhibitors; note: % is set by controls: 0 for no effect and ±100 for the full control effect; nearly all actives have a fitted effect of over 55% in size
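Chicken DT40 Tdp1-/- cells complemented with human TDP1, 400 cells/well, exposed to compounds plus 20 nM camptothecin for at least 48 h at 37 C; viability read as ATP content by CellTiter-Glo luminescence.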
* hit, by the source's call; ? = inconclusive; / = no result given. Calls come from the whole dose curve; as a rule, active = well fitted curve in the direction sought with a large enough effect; inconclusive = small, poorly fitted or top-dose-only effect, or another doubt; inactive = no such curve, though single readings can be large; an effect the other way counts as inactive or inconclusive. Potency is the fitted concentration of half-maximal effect.

SMILES | TGFb inhibitor | HT1080NT lethal | DT40 TDP1 no CPT | HepG2 viability | HT1080 IDH1KD tx | DT40 TDP1 CPT
ClCCOCOCCCl | 17.3% | 25.9% | -9.4% | 3.2% | 9.5% | 3.5%
COP(=S)(OC)Oc1ccc(SC)c(C)c1 | 8.3% | -2.0% | -11.6% | -13.0% | -1.1% | -11.4%
O=c1[nH]c2ccccc2n1C1CCN(C(c2ccccc2OC(F)(F)F)c2nnnn2Cc2ccccc2)CC1 (configuration not stated) | 11.2µM* | 25.9µM* | 10.3µM* | -38.6% | ? | 10.3µM*
COC(=O)C1=C(c2ccc(F)cc2F)C[C@@H]2CC[C@H]1N2C(=O)NCc1ccc2c(c1)OCO2 | 4.7% | 13.3% | ? | 7.8% | -1.4% | ?
COc1ccc(S(=O)(=O)Nc2cc(C(=O)NC3CCCCCC3)ccc2N2CCOCC2)cc1 | 5.0% | ? | ? | -16.1% | ? | ?
c1ccc(-c2ccc(CN3Cc4ccccc4-n4nncc4C3)cc2)cc1 | 5.9% | -15.1% | 5.17µM* | -0.6% | -18.6% | 4.61µM*
CCOc1cc(CNCCc2c[nH]c3ccccc23)cc(Cl)c1OC | 15.8µM* | 18.4µM* | 5.8µM* | -94.1% | 20.6µM* | 8.2µM*
COc1ccc(C(=O)C2CCCN(C3CSCCSC3)C2)c(OC)c1 (configuration not stated) | 11.7% | -7.4% | 23.1µM* | -0.7% | -3.2% | ?
c1ccc(N2CCN(c3ncnc4c3nc3n4CCCC3)CC2)cc1 | -18.5% | / | ? | -2.9% | / | ?
CCN(CC)c1ccc(CN(C)CCc2ccc(OC)c(OC)c2)cc1 | -19.3% | -3.5% | ? | -39.9% | -26.7% | 23.1µM*
COC(=O)C1=C(c2cccc(OCc3ccccc3)c2)C[C@@H]2CC[C@H]1N2C(=O)NCc1ccccc1OC | ? | -6.1% | 23.1µM* | 1.6% | -11.9% | ?
COCCN1C(=O)NC(=O)/C(=C\c2ccc(Br)cc2)C1=O | -5.8% | -1.4% | ? | 17.9% | -2.6% | 20.6µM*
CCCCn1nnnc1C(c1ccccc1)N1CCC2(CC1)C(=O)NCN2c1ccccc1 (configuration not stated) | ? | ? | ? | 1.9% | -29.1% | ?
Cc1ccc(S(=O)(=O)N(C)C[C@H]2Oc3ncc(Br)cc3C(=O)N([C@H](C)CO)C[C@@H]2C)cc1 | -0.5% | -5.0% | 23.1µM* | -20.4% | -0.9% | -29.6%
COc1cc([N+](=O)[O-])cc([N+](=O)[O-])c1N | 3.1% | / | -19.9% | 12.4% | / | -4.7%
O=c1c2ccccc2nc(-c2ccccc2)n1-c1ccncc1 | -1.4% | -1.0% | -5.7% | -13.2% | 1.8% | ?
COC(=O)C1=C(c2cccc(OCc3ccccc3)c2)C[C@@H]2CC[C@H]1N2C(=O)NCc1ccc(OC)cc1 | -62.9% | -14.9% | 16.4µM* | -14.3% | -15.3% | 11.6µM*
Nc1c2c(nc3sc4c(c13)CCCC4)CCCC2 | ? | ? | ? | -24.0% | ? | ?
O=c1[nH]c2ccccc2n1C1CCN(C(c2nnnn2C2CCCCC2)C2CC2)CC1 (configuration not stated) | ? | -27.2% | 14.6µM* | -2.4% | -20.3% | ?
Cc1ccccc1OCC(=O)Nc1ccccc1C(=O)OCc1cc(=O)n2nc(C3CC3)sc2n1 | -0.2% | / | 1.64µM* | 2.7% | / | 1.64µM*
CC(=NCc1ccco1)c1c(O)n(-c2ccc(C)cc2)c(=O)[nH]c1=O | -26.1% | -12.2% | 10.7% | -15.4% | 4.6% | -6.5%
O=C1C=C2C=C[C@@H]3CC2(O1)[C@H]1CCCCN31 | -15.8% | -25.1% | 18.4µM* | -19.7% | ? | ?
COCOC1CCC2C3CCC4=CC(=O)CCC4=C3C=CC12C (configuration not stated) | 2.1% | 10.6% | ? | -9.8% | 21.7% | ?
